# Measured values reported in PubChem BioAssay (NCI).
# The panel holds about 79,000 compounds, 15% with a hit somewhere; the sample as a whole holds those more often. Values without a mark were called inactive. Activity calls are given as the source filed them. Rule as the data show it: active = growth inhibition above about 70%; inactive = the rest.
# How the values were obtained:
# [1] = NCI Yeast Anticancer Drug Screen. Data for the wt2 strain (AID 169);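 also: 0% = growth of vehicle-treated yeast cultures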; conditions: S. cerevisiae wt2 strain growth inhibition, active compounds read high
# Summary of the method: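 Growth of compound-treated yeast is measured and expressed as inhibition relative to vehicle-only controls.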
# [2] = NCI Yeast Anticancer Drug Screen. Data for the mlh1 strain (AID 171);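 also: 0% = growth of vehicle-treated control cultures of the same strain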; conditions: S. cerevisiae mlh1 strain growth inhibition, active compounds read high
# Summary of the method: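 Test agents were incubated with yeast bearing a defined DNA damage repair or cell cycle control alteration; values are growth inhibition normalised to vehicle-treated cultures.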
# [3] = NCI Yeast Anticancer Drug Screen. Data for the sgs1 strain (AID 173);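 also: 0% = growth of vehicle-only control cultures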; conditions: S. cerevisiae sgs1 mutant, active compounds read high
# Summary of the method: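 Strain with an altered DNA repair or cell cycle pathway exposed to compound. Growth then measured. Value = inhibition versus vehicle control.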
# [4] = NCI Yeast Anticancer Drug Screen. Data for the mlh1 rad18 strain (AID 175); conditions: S. cerevisiae mlh1 rad18 strain growth inhibition, active compounds read high
# Summary of the method: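 A repair-deficient yeast strain is exposed to test compound, and growth is scored relative to vehicle-treated controls.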
# [5] = NCI Yeast Anticancer Drug Screen. Data for the rad18 strain (AID 177); conditions: S. cerevisiae rad18 mutant growth inhibition, active compounds read high
# Summary of the method: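 DNA-repair-defective yeast; compound treatment; growth inhibition scored against vehicle.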
# [6] = NCI Yeast Anticancer Drug Screen. Data for the rad52 strain (AID 147);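 also: 0% = growth of vehicle-treated control cultures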; conditions: S. cerevisiae rad52 mutant growth inhibition, active compounds read high
# Summary of the method: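 Growth of repair-deficient yeast cells was compared between compound-treated and vehicle-treated cultures to give percent inhibition.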
# [7] = NCI Yeast Anticancer Drug Screen. Data for the wt1 strain (AID 149);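 also: 0% = growth of vehicle-treated wt1 cultures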; conditions: S. cerevisiae wt1 strain (SPY 50644) growth inhibition, active compounds read high
# Summary of the method: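 Compounds are added to wt1 yeast cultures. Growth is then measured. Inhibition is expressed relative to vehicle-treated controls.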
# [8] = NCI Yeast Anticancer Drug Screen. Data for the rad50EPP+ strain (AID 151);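 also: 0% = growth of vehicle-treated control cultures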; conditions: S. cerevisiae rad50 mutant strain, active compounds read high
# Summary of the method: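 Measured: growth inhibition of rad50EPP+ yeast. Reference: vehicle-treated controls. Screen uses strains with defined genetic alterations in DNA damage repair or cell cycle control.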
# [9] = NCI Yeast Anticancer Drug Screen. Data for the mgt1 strain (AID 153); conditions: S. cerevisiae mgt1 mutant growth inhibition, active compounds read high
# Summary of the method: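 Compounds were applied to mgt1 mutant yeast, and growth was then compared against vehicle-treated control cultures to give percent inhibition.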
# [10] = NCI Yeast Anticancer Drug Screen. Data for the rad50 strain (AID 155);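 also: 0% = growth of vehicle-only cultures of the same strain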; conditions: S. cerevisiae rad50 strain growth inhibition, active compounds read high
# Summary of the method: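 Inhibition values express reduced yeast growth in compound-treated cultures relative to vehicle-treated controls.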
# [11] = NCI Yeast Anticancer Drug Screen. Data for the mec2-1 strain (AID 157); conditions: S. cerevisiae mec2-1 strain, active compounds read high
# Summary of the method: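 Compounds were applied to mec2-1 yeast cells. Their growth was then compared with that of vehicle-treated cultures to give growth inhibition.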
# [12] = NCI Yeast Anticancer Drug Screen. Data for the rad14 strain (AID 159);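 also: 0% = growth of vehicle-treated control cultures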; conditions: S. cerevisiae rad14 strain growth inhibition, active compounds read high
# Summary of the method: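 A mutant yeast strain defective in DNA damage repair is treated with compound; inhibition of its growth is scored against untreated, vehicle-exposed cultures.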
# [13] = NCI Yeast Anticancer Drug Screen. Data for the sgs1 mgt1 strain (AID 161);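 also: 0% = growth of cultures given vehicle only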; conditions: S. cerevisiae sgs1 mgt1 strain, active compounds read high
# Summary of the method: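 Compounds are added to genetically altered yeast, and growth is compared with cultures given vehicle alone to give percent inhibition.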
# [14] = NCI Yeast Anticancer Drug Screen. Data for the CLN2oe strain (AID 163);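 also: 0% = growth of vehicle-only control cultures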; conditions: S. cerevisiae CLN2oe strain, active compounds read high
# Summary of the method: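 Cells of an engineered yeast line with disturbed cell-cycle regulation are treated with compound. Inhibition of growth is then calculated relative to the vehicle-treated reference.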
# [15] = NCI Yeast Anticancer Drug Screen. Data for the cln2 rad14 strain (AID 165);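 also: 0% = growth equal to vehicle treated cultures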; conditions: S. cerevisiae cln2 rad14 strain, active compounds read high
# Summary of the method: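 Strain: cln2 rad14 yeast, altered in cell cycle control and DNA damage repair. Read-out: growth inhibition vs vehicle.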
# [16] = NCI Yeast Anticancer Drug Screen. Data for the bub3 strain (AID 167); conditions: S. cerevisiae bub3 mutant strain, active compounds read high
# Summary of the method: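 Steps: expose the mutant yeast strain to compound; grow alongside vehicle-treated cultures; measure growth; express inhibition against the vehicle cultures.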
# [17] = at 5.0 µM (retest, dose inferred, filed as 0.5)
# [18] = at 50.0 µM (retest, dose inferred, filed as 5.0)
compound,measurement,setting,value
CC(Cc1ccccc1)N(C)Cc1nc(C2CCC([N+](=O)[O-])O2)no1 (stereo unspecified),growth inhibition,[1]; at 1.2 µM,0%
same,growth inhibition,[1]; at 3.7 µM,3%
same,growth inhibition,[1]; at 11.0 µM,9%
same,growth inhibition,[1]; at 33.0 µM,27%
same,growth inhibition,[1]; at 100.0 µM,34%
same,growth inhibition,[2]; at 1.2 µM,-1%
same,growth inhibition,[2]; at 3.7 µM,-3%
same,growth inhibition,[2]; at 11.0 µM,2%
same,growth inhibition,[2]; at 33.0 µM,14%
same,growth inhibition,[2]; at 100.0 µM,17%
same,growth inhibition,[3]; at 1.2 µM,-26%
same,growth inhibition,[3]; at 3.7 µM,5%
same,growth inhibition,[3]; at 11.0 µM,20%
same,growth inhibition,[3]; at 33.0 µM,50%
same,growth inhibition,[3]; at 100.0 µM,67%
same,growth inhibition,[4]; [17],47%
same,growth inhibition,[4]; [18],97% (active)
same,growth inhibition,[4]; at 50.0 µM,80.2% (active)
same,growth inhibition,[5]; at 1.2 µM,14%
same,growth inhibition,[5]; at 3.7 µM,36%
same,growth inhibition,[5]; at 11.0 µM,69%
same,growth inhibition,[5]; at 33.0 µM,86% (active)
same,growth inhibition,[5]; at 100.0 µM,95% (active)
CN(CCc1ccc(Br)cc1)CCN1CCCCC1,growth inhibition,[6]; at 1.2 µM,19%
same,growth inhibition,[6]; at 3.7 µM,26%
same,growth inhibition,[6]; at 11.0 µM,51%
same,growth inhibition,[6]; at 33.0 µM,81% (active)
same,growth inhibition,[6]; at 100.0 µM,98% (active)
same,growth inhibition,[7]; at 1.2 µM,8%
same,growth inhibition,[7]; at 3.7 µM,16%
same,growth inhibition,[7]; at 11.0 µM,20%
same,growth inhibition,[7]; at 33.0 µM,60%
same,growth inhibition,[7]; at 100.0 µM,97% (active)
same,growth inhibition,[8]; at 1.2 µM,-1%
same,growth inhibition,[8]; at 3.7 µM,0%
same,growth inhibition,[8]; at 11.0 µM,-1%
same,growth inhibition,[8]; at 33.0 µM,0%
same,growth inhibition,[8]; at 100.0 µM,6%
same,growth inhibition,[9]; at 1.2 µM,7%
same,growth inhibition,[9]; at 3.7 µM,20%
same,growth inhibition,[9]; at 11.0 µM,70% (active)
same,growth inhibition,[9]; at 33.0 µM,94% (active)
same,growth inhibition,[9]; at 100.0 µM,99% (active)
same,growth inhibition,[10]; at 1.2 µM,15%
same,growth inhibition,[10]; at 3.7 µM,18%
same,growth inhibition,[10]; [17],9%
same,growth inhibition,[10]; at 11.0 µM,38%
same,growth inhibition,[10]; at 33.0 µM,91% (active)
same,growth inhibition,[10]; [18],74% (active)
same,growth inhibition,[10]; at 50.0 µM,78.3% (active)
same,growth inhibition,[10]; at 100.0 µM,98% (active)
same,growth inhibition,[11]; at 1.2 µM,17%
same,growth inhibition,[11]; at 3.7 µM,24%
same,growth inhibition,[11]; [17],13%
same,growth inhibition,[11]; at 11.0 µM,35%
same,growth inhibition,[11]; at 33.0 µM,74% (active)
same,growth inhibition,[11]; [18],73% (active)
same,growth inhibition,[11]; at 50.0 µM,86.7% (active)
same,growth inhibition,[11]; at 100.0 µM,99% (active)
same,growth inhibition,[12]; at 1.2 µM,31%
same,growth inhibition,[12]; at 3.7 µM,49%
same,growth inhibition,[12]; at 11.0 µM,68%
same,growth inhibition,[12]; at 33.0 µM,97% (active)
same,growth inhibition,[12]; at 100.0 µM,98% (active)
same,growth inhibition,[13]; [17],30%
same,growth inhibition,[13]; [18],86% (active)
same,growth inhibition,[13]; at 50.0 µM,92.5% (active)
same,growth inhibition,[14]; at 1.2 µM,15%
same,growth inhibition,[14]; at 3.7 µM,26%
same,growth inhibition,[14]; at 11.0 µM,46%
same,growth inhibition,[14]; at 33.0 µM,78% (active)
same,growth inhibition,[14]; at 100.0 µM,98% (active)
same,growth inhibition,[15]; [17],55%
same,growth inhibition,[15]; [18],88% (active)
same,growth inhibition,[15]; at 50.0 µM,83.2% (active)
same,growth inhibition,[16]; at 1.2 µM,20%
same,growth inhibition,[16]; at 3.7 µM,29%
same,growth inhibition,[16]; [17],20%
same,growth inhibition,[16]; at 11.0 µM,60%
same,growth inhibition,[16]; at 33.0 µM,94% (active)
same,growth inhibition,[16]; [18],88% (active)
same,growth inhibition,[16]; at 50.0 µM,91% (active)
same,growth inhibition,[16]; at 100.0 µM,98% (active)
same,growth inhibition,[1]; at 1.2 µM,8%
same,growth inhibition,[1]; at 3.7 µM,23%
same,growth inhibition,[1]; at 11.0 µM,47%
same,growth inhibition,[1]; at 33.0 µM,93% (active)
same,growth inhibition,[1]; at 100.0 µM,99% (active)
same,growth inhibition,[2]; at 1.2 µM,11%
same,growth inhibition,[2]; at 3.7 µM,22%
same,growth inhibition,[2]; at 11.0 µM,41%
same,growth inhibition,[2]; at 33.0 µM,82% (active)
same,growth inhibition,[2]; at 100.0 µM,99% (active)
same,growth inhibition,[3]; at 1.2 µM,16%
same,growth inhibition,[3]; at 3.7 µM,41%
same,growth inhibition,[3]; at 11.0 µM,65%
same,growth inhibition,[3]; at 33.0 µM,96% (active)
same,growth inhibition,[3]; at 100.0 µM,99% (active)
same,growth inhibition,[4]; [17],6%
same,growth inhibition,[4]; [18],86% (active)
same,growth inhibition,[4]; at 50.0 µM,92.5% (active)
same,growth inhibition,[5]; at 1.2 µM,27%
same,growth inhibition,[5]; at 3.7 µM,53%
same,growth inhibition,[5]; at 11.0 µM,54%
same,growth inhibition,[5]; at 33.0 µM,94% (active)
same,growth inhibition,[5]; at 100.0 µM,98% (active)
